Among the data in the supplement of paper PMC6555819 are PBM binding z-score values, retold here.

This assay concerns LXRb homodimer (NR concentration 270 nM). Nature of the assay: PBM binding z-score (relative to random genomic background probes); higher = stronger binding; sequences stand for … in GC…GCGATTGACAGCGTAGAATGAAGG
An outline of the steps:
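Binding z-scores were set against random background probes. The data came from custom Agilent 4×180K protein-binding microarrays carrying double-stranded probes with 34-nt variable regions, incubated 1 h with ligand-free nuclear receptor dimers. Partner-specific antibodies detected binding, and scanned fluorescence was regression-normalized.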
The sequence CCTTGCGGGTCACGAGGTTATAGCACGACGAGCG gave a PBM binding z-score of -0.139. For the sequence TCGAGTAGGTTACCAATGGGGCTTTCAGCTTTCT, the PBM binding z-score was -0.632.

Take CGTCCAAGGACAAGGTCAGTGAAAGAGACTCGAA: the PBM binding z-score was -0.506. In the case of ATCTCTAGGTAAGACTCAGTTCAGAGAAGAACGC, the PBM binding z-score amounted to 0.78. TCTTGTAGATCAACAGGAGGTTAAGAAAGATCGA: the PBM binding z-score was -0.3.

CCAGACAGGTGAGAAGGTAACTCAACCTCGATTA came in with a PBM binding z-score of -0.388. As for CTACCAAGGTGAGCAAGGTCGTTGATTACTATTC, the PBM binding z-score was -0.778. On to AGTCAAAGTACACTAGGTAACGTAAGATTCAGCT, for which the PBM binding z-score stood at 0.0714. CGAACTAGGTCAGAAAAGGACAGTGAAGGATGAT: the PBM binding z-score was -0.514. In the case of TCATATAGGTAAATGCTAGCTGAAAGTCCGATCT, the PBM binding z-score is -0.112.

In turn, TTACTAAGGTGAGCTGAGGTCGTTGATCCAACTC had a PBM binding z-score of -0.663. The sequence ACTAGCAGGCCAAGTTTGGGTTACTCAAACAAAG registered a PBM binding z-score of -0.552. For the sequence TTACCAAGGTGAGCTGAGGACGTTGATCCAACTC, the PBM binding z-score was -1.14. Consider ATCTCTAGGTAAAAGTTCAATGAATCCCGAGGAT, for which the PBM binding z-score was determined as 1.14. In the case of GTACCAAGGTGAATGGGTCGTTGATGAGTAGGCG it was -0.983; in that of CAGCCTAGGTCAGGGCCAGTATCGGAGGAACGTT, -1.03; in that of CAAACTAGGTCAGGAGGTCAAAGTCCGCTTCCCG, 1.11. Turning to TAGCCTAGGTCATTCGGGCCAGTATAGTGTCGGC, the PBM binding z-score was found to be 0.458. In the case of ACAGACAGGCGAGTGAAGGTAACTCAGCTGGACG it was -0.426; in that of GGAACCAGGGCATTCGAGTTGATAGCATGGCGAT, 0.153; in that of ATATGTAGGTTATCGGGTCAGTCAGTTTGCGCAT, 1.49. In the case of CCTTACGGGTCACTGACAGGTTATATCATTTGGA it was -0.0554.
